# About 14,000 (4.5%) of roughly 310,000 compounds showed an effect of 50% or more. Effects have a minus sign here. What follows is part of a selection rich in strong results, with near analogues and random picks from the rest.
# Target: human ether-à-go-go-related gene (hERG) potassium channel (human, UniProt Q12809)
# Assay: primary screen, population patch clamp on CHO cells stably expressing hERG; higher = less effect of the substance
# 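Further: peak tail current of the secondary pulse compared with the same well before compound.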
# Sequence of human ether-à-go-go-related gene (hERG) potassium channel (Q12809 whole entry, looked up): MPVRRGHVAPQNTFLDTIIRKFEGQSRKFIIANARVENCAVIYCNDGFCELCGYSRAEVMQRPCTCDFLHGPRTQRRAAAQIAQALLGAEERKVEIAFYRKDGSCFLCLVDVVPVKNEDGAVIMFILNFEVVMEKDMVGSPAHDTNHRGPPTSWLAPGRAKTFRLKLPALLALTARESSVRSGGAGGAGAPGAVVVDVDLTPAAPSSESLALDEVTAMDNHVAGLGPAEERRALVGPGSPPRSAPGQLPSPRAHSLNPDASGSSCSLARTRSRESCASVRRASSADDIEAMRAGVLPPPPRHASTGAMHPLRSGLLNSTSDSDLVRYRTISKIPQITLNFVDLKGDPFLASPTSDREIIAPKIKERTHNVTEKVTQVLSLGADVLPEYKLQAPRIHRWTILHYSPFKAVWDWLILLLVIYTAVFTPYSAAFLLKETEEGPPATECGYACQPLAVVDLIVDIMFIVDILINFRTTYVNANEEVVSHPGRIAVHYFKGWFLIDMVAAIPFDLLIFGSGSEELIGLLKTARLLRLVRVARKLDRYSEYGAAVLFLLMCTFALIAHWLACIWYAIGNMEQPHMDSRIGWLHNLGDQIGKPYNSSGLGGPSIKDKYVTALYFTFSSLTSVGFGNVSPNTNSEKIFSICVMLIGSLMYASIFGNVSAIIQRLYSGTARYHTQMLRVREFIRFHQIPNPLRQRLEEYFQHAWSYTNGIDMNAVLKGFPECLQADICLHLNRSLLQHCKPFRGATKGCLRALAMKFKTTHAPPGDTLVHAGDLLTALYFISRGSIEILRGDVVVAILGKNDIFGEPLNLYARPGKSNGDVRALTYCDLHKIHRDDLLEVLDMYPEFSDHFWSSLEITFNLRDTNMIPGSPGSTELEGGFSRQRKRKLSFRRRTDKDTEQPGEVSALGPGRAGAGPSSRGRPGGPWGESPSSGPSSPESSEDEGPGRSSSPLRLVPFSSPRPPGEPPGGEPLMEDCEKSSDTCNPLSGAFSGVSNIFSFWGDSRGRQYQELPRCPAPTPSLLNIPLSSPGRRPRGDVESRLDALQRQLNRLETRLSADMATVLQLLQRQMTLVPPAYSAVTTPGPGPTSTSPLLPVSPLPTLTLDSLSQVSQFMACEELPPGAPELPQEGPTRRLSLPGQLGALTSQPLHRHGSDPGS
row,Compound,"hERG current change (%, negative = inhibition) at 10uM"
1,NC(=O)[C@@H]1[C@@H]2C(=O)N(c3ccc(F)cc3)C(=O)[C@@H]2[C@H]2C=Cc3ccccc3N21,14.2%
2,C=CCN1C(=O)/C(=C/c2ccc(Br)s2)C(=O)NC1=S,6.73%
3,COc1cc(/C=C2\SC(N3CCC(C)CC3)=NC2=O)ccc1O,-5.99%
4,CC(Oc1ccccc1)C(=O)N1CCC2(CC1)Oc1ccc(F)cc1C(=O)C21CC(c2cccnc2)=NO1 (stereo not drawn),-20.5%
5,CCOc1ccc(OCC)c(NC(=O)CN2CCN(c3ccc(C)cc3C)CC2)c1.Cl,-0.937%
6,CCC1(C)Cc2ccccc2-c2c1c(=O)n(-c1ccc(C)cc1)c1nnnn21 (stereo not drawn),2.8%
7,O=C(CN1CCCc2ccccc21)N/N=C/c1ccc(O)cc1O,-29.1%
8,Cc1onc(-c2ccccc2)c1C(=O)N1CCN(Cc2ccc3c(c2)OCO3)CC1.Cl,17.5%
9,CCN(CC)CCNCc1cc(Cl)c(OCC(=O)Nc2ccccc2)c(OC)c1.Cl,-62.5%
10,Cc1nc2ncnn2c(N2CCN(c3cccc(C(F)(F)F)c3)CC2)c1C,-64.1%
11,CCC1C(c2ccccc2)NC(c2ccccc2)CC1(O)c1ccc(F)cc1.Cl (stereo not drawn),11.4%
12,Cc1ccc(-c2nc(C(=O)NCCCN3CCOCC3)cc3c2[nH]c2ccccc23)cc1,-15%
13,CCOC(=O)C1(CCCc2ccccc2)CCN(C(=O)c2ocnc2C)CC1,-56.1%
14,CCOC(=O)c1c(CN2CCOCC2)n(-c2ccccc2)c2cc(Br)c(OC)cc12,3.27%
15,CN(C)c1nnnn1-c1ccc(Cl)cc1Cl,0.276%
16,CNC(=O)CCN(Cc1ccco1)S(=O)(=O)c1ccc(OC)c(OC)c1,14.1%
17,O=C1CCN(CCc2ccccc2)CCN1[C@H](CSc1ccccc1)c1ccccc1,-78.7%
18,O=C1C2C(C(=O)N1c1nccs1)C1C=CC2C12CC2 (stereo not drawn),-8.95%
19,CCn1c(COc2ccc(C(C)C)cc2)nnc1SCC(=O)Nc1nccs1,-7.75%
20,O=c1c2ccccc2nc2n1C(CSCc1cccc(C(F)(F)F)c1)CS2 (stereo not drawn),-23.4%
21,CCc1cccc(CC)c1-n1c(-c2cccnc2)n[nH]c1=S,18.1%
22,O=C(O)C1CCCN(S(=O)(=O)c2ccc(-c3ccc(=O)[nH]n3)s2)C1 (stereo not drawn),16.5%
23,COc1ccccc1-c1nn(-c2ccccc2)cc1C(=O)N1CCN(C(=O)c2ccco2)CC1,-36%
24,Cc1c2cnn(CC(=O)N3CCC4(CC3)OCCO4)c(=O)c2c(C)n1Cc1ccccc1F,6.7%

row,Compound,"hERG current change (%, negative = inhibition) at 10uM"
1,COc1ccc(N2CC(C(=O)Nc3nc4ccc(S(C)(=O)=O)cc4s3)CC2=O)cc1 (stereo not drawn),3.32%
2,CC(=O)n1c(=O)c2ccccc2c(=O)n1-c1ccccc1,3.89%
3,Cc1ccc(N(CC(=O)N2CCN(c3ccc(F)cc3)CC2)S(=O)(=O)c2c(C)noc2C)cc1,-39.5%
4,CCN1/C(=C/c2ccc3ccccc3[n+]2CC)C=Cc2ccccc21.[Cl-],-82.5%
5,O=C(Nc1ccc(Cl)cc1)N(Cc1cccnc1)Cc1ccco1,-63.9%
6,O=[N+]([O-])c1ccc(-c2ccccc2)c([As](=O)(O)O)c1,11.9%
7,COc1ccc(OCCC(=O)OCC(=O)NCCc2ccccc2)cc1,6.65%
8,COc1ccc(CNc2nnnn2C)cc1,20.9%
9,CCOC(=O)C1CCN(C(=O)COc2ccc(Cl)cc2C)CC1,-46.1%
10,CCOc1cc(N2CCOCC2)c(OCC)cc1NC(=O)CN1C(=O)NC(CC(C)C)C1=O (stereo not drawn),-70.4%
11,COc1cc2c(cc1OC)CN(C(=O)CNC(=O)c1ccc(OC(F)F)cc1)CC2,-52.5%
12,COC(=O)C1=C(C)N(Cc2ccccc2)C(=O)/C1=C\c1ccco1,2.06%
13,OC(COCc1cccs1)CN1CCN(c2cccc(C(F)(F)F)c2)CC1 (stereo not drawn),-69.6%
14,COc1cc(CN2CCN(Cc3c[nH]c4ccccc34)CC2CCO)cc(OC)c1 (stereo not drawn),-32.3%
15,O=c1oc2ccccc2c2c1ncn2C1CCCCC1,-51.7%
16,Cc1sc2nc(CN3CCOCC3)nc(N3CCN(S(=O)(=O)c4ccccc4)CC3)c2c1C,-41.6%
17,Cc1cc(C)n(-c2nc3c(c(=O)[nH]c(=O)n3C)n2CC(O)COc2ccc(Cl)cc2Cl)n1 (stereo not drawn),-3.56%
18,O=C(CN1CCCC1c1cccs1)Nc1cccc(S(=O)(=O)N2CCCC2)c1 (stereo not drawn),-0.843%
19,CCCCCC(=O)N/N=C(\C)c1ccc(Cl)cc1,9.87%
20,CC(Oc1ccccc1)C(=O)N1CCN(c2ccc(N3CCCCCC3)nn2)CC1 (stereo not drawn),-52.7%
21,CCOC(=O)c1c(CN2CCN(C)CC2)n(C)c2cc(Br)c(OC)cc12,-50.4%
22,COc1cccc(CN(C)C(=O)c2ccc(NS(=O)(=O)c3ccc(F)cc3)cc2)c1OC,-9.34%
23,CCOC(=O)N1CCN(C(=O)CN(c2cccc(C(F)(F)F)c2)S(C)(=O)=O)CC1,-51.1%
24,Cc1cc(N2CCN(c3ccccc3Cl)CC2)n2cc(-c3ccccc3)nc2n1,-53.9%

row,Compound,"hERG current change (%, negative = inhibition) at 10uM"
1,CCCCCOC(=O)C1=C(C)Nc2nnnn2C1c1ccc(OC)c(OC)c1OC (stereo not drawn),-41.4%
2,Cc1ccc(S(=O)(=O)NC(C(=O)Oc2cc3oc(=O)cc(C)c3cc2Cl)C(C)C)cc1 (stereo not drawn),-34.3%
3,NC(=O)c1ccccc1NC(=O)CN1CCOCC1,7.22%
4,O=C(CCCC(=O)N1CCN(c2cccc(Cl)c2)CC1)c1ccccc1,-44.2%
5,CCOc1cccc(OCCOCCN(C)C)c1.O=C(O)C(=O)O,0.719%
6,Cc1ccc(NC(=O)C(=O)NCC2CCN(C(=O)c3cccc([N+](=O)[O-])c3)CC2)cc1,-16.5%
7,Cc1cc(C)nc(NC(=O)CSc2nc3ccccc3s2)n1,2.88%
8,CC(=O)c1sc2nc(-c3ccc(C)cc3)c3c(c2c1N)CCCC3,2.68%
9,CC(C)(C)OC(=O)N1CCC(c2c(C(=O)NC3CC3)cnn2-c2ccccc2)CC1,-22.9%
10,COC(=O)c1ccc(NC(=O)CSc2nc(=O)cc(N)n2-c2ccccc2)cc1,12.8%
11,CSc1ncc(CN2CCCC(C(=O)c3cccc(Cl)c3)C2)cn1 (stereo not drawn),-47.1%
12,CCOc1ccccc1NC(=O)C(NCCc1ccc(OC)cc1)c1ccccc1 (stereo not drawn),-4.48%
13,COc1cc(NC(=O)c2nccn2C)cc(C(=O)Nc2cccc(C(F)(F)F)c2)c1,5.31%
14,O=C(NCCO)/C(=C\c1cccc([N+](=O)[O-])c1)NC(=O)c1ccco1,6.73%
15,CCOCCCNC(C(=O)Nc1ccc(OC)c(Cl)c1)c1ccccc1 (stereo not drawn),-35.1%
16,CCOc1ccc(S(=O)(=O)NCCC(=O)NCCc2ccc(C(C)C)cc2)cc1,3.89%
17,COc1ccccc1C1CCN(Cc2ccccc2Cl)CC1,-3.3%
18,COc1ccc(NC(=O)CN2CCC(NC(=O)c3ccc(OC)cc3)CC2)cc1,-51.1%
19,Cl.O=C(O)c1ccc(Nc2c3ccccc3nc3ccccc23)cc1,-2.61%
20,Cc1ccc(C(=O)NCCc2ccccc2)cc1,-1.2%
21,Cc1cc(C)c(NS(=O)(=O)c2ccc3c(c2)NC(=O)C(C)C(=O)N3)c(C)c1 (stereo not drawn),2.12%
22,Cc1c(NC(=O)C(C)OC(=O)c2ccc(Cl)nc2)c(=O)n(-c2ccccc2)n1C (stereo not drawn),-2.18%
23,COc1ccc(/C=N/NC(=O)c2cccnc2)cc1CN1CCOCC1,13.6%
24,COc1cccc(C(=O)NCCCn2ccnc2)c1,7.29%

row,Compound,"hERG current change (%, negative = inhibition) at 10uM"
1,Cc1cc(C)c(NC(=O)Cn2nnc(C(=O)NCc3cccs3)c2N)c(C)c1,20%
2,Cl.O=[N+]([O-])c1ccccc1/C=N/NC1=NCCCCC1,-39.3%
3,CN1C(=O)C(C2c3ccccc3C(=O)N2Cc2ccccc2)C(=O)N(C)C1=O (stereo not drawn),3.38%
4,COc1ccc(C(=O)C2CCCN(C3CSCCSC3)C2)cc1OC (stereo not drawn),-21.8%
5,COc1ccccc1NC(=S)N1CCc2cc(OC)c(OC)cc2C1,-0.62%
6,CCNc1cc2n(c(=O)n1)CCc1cc(OC)c(OC)cc1-2,-19.5%
7,Cc1onc(-c2ccccc2)c1C(=O)NCc1ccccc1F,7.62%
8,CCN(C(=O)CSc1nc2nc(C)cc(C)n2n1)C1CCS(=O)(=O)C1 (stereo not drawn),20.5%
9,COc1cc(C(CCN2CCCC2)c2c(OC)cc(OC)c3c(-c4ccccc4)cc(=O)oc23)cc(OC)c1OC (stereo not drawn),-70.8%
10,COc1ccc(CN2CCN(c3ccccc3F)CC2)c(OC)c1,-75.1%
11,CN(C)S(=O)(=O)c1ccc(NC(=O)CN2C(=O)NC(Cc3ccccc3)C2=O)cc1 (stereo not drawn),10.2%
12,CC(C)CC1NC(=O)N(Cc2nc3ccccc3s2)C1=O (stereo not drawn),-32.5%
13,COc1ccc2nc(C)cc(N3CCOCC3)c2c1,-14.6%
14,Nc1nc(SCc2nc3sc4c(c3c(=O)[nH]2)CCCC4)n[nH]1,8.47%
15,COc1ccc(CCNC(=O)C(NS(=O)(=O)c2ccc3c(c2)CCN3C(C)=O)C(C)C)cc1OC (stereo not drawn),25.1%
16,CC(C)NS(=O)(=O)c1cc(F)ccc1CN1C(=O)c2cccnc2C1=O,10.5%
17,CCOC(=O)c1c(C)oc2ccc(NS(=O)(=O)c3cccs3)cc12,6.47%
18,CCCCN(CC)Cc1ccc(CNC(=O)Nc2ccc(Cl)cc2)o1,-61.9%
19,O=C1CS/C(=N\C(=O)N2c3ccccc3Sc3ccccc32)N1,5.96%
20,Cl.OCCN1CCN(CC/C=C2/c3ccccc3Sc3ccc(C(F)(F)F)cc32)CC1,-47.1%
21,Cc1cc(OCC(=O)N2C[C@H]3C[C@@H](C2)c2cccc(=O)n2C3)c2c(C)c(C)c(=O)oc2c1,0.123%

# — PMC4336329 (PLoS ONE, 2015)
